# This is one part of a sample in which the strongest signals are shown more often than they occur.
# B1: SUN4 (Saccharomyces cerevisiae), P53616 (protein)
# chain: MGSSHHHHHHSSGLVPRGSHNGSIYGDLADFSGPYEKFEDGTIPCGQFPSGQGVIPISWLDEGGWSGVENTDTSTGGSCKEGSYCSYACQPGMSKTQWPSDQPSDGRSIGGLLCKDGYLYRSNTDTDYLCEWGVDAAYVVSELSNDVAICRTDYPGTENMVIPTYVQAGDSLPLTVVDQDTYYTWQGLKTSAQYYVNNAGISVEDACVWGSSSSGVGNWAPLNFGAGSSDGVAYLSLIPNPNNGNALNFNVKIVAADDSSTVNGECIYENGSFSGGSDGCTVSVTAGKAKFVLYN
# Experiments:
# Experiment in all cases: glycan array binding signal (z-score within array); higher = stronger binding
# Settings in all cases: glycan notation: IUPAC condensed, linker removed
# [1] = biological target: Gal(b1-4)GlcNAc(b1-3)Gal(b1-4)GlcNAc(b1-3)Gal(b1-4)GlcNAc(b1-2)Man(a1-3)[Gal(b1-4)GlcNAc(b1-3)Gal(b1-4)GlcNAc(b1-3)Gal(b1-4)GlcNAc(b1-2)Man(a1-6)]Man(b1-4)GlcNAc(b1-4)[Fuc(a1-6)]GlcNAc
# Summary of the method: (§1)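 Glycan array data were curated from 3228 arrays in the Consortium for Functional Glycomics database and kept only where the protein sequence was available. Glycan names were converted to IUPAC-condensed notation, and columns mapping to the same glycan were averaged. The binding signal is a within-array Z-score, averaged across arrays of the same protein sequence at different concentrations or buffers and across linkers. Negative Z-scores can be read as non-binding.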
# [2] = biological target: Gal(b1-4)GlcNAc(b1-3)[Gal(b1-4)GlcNAc(b1-6)]Gal(b1-4)GlcNAc
# Summary of the method: as §1
# [3] = biological target: Gal3S6S(b1-4)GlcNAc
# Summary of the method: as §1
# [4] = biological target: GalNAc(a1-3)GalNAc(b1-3)Gal(a1-4)Gal(b1-4)Glc
# Summary of the method: as §1
# [5] = biological target: GalNAc(b1-4)GlcNAc(b1-2)Man(a1-3)[GalNAc(b1-4)GlcNAc(b1-2)Man(a1-6)]Man(b1-4)GlcNAc(b1-4)GlcNAc
# Summary of the method: as §1
# [6] = biological target: GalNAc(b1-4)GlcNAc(b1-3)GalNAc(b1-4)GlcNAc
# Summary of the method: as §1
# [7] = biological target: GalNAc(b1-4)GlcNAc6S
# Summary of the method: as §1
# [8] = biological target: GalNAc3S(b1-4)GlcNAc
# Summary of the method: as §1
# [9] = biological target: GlcA(b1-3)GlcNAc
# Summary of the method: as §1
# [10] = biological target: GlcNAc(a1-3)Gal(b1-4)GlcNAc
# Summary of the method: as §1
# [11] = biological target: GlcNAc(b1-2)Gal(b1-3)GalNAc
# Summary of the method: as §1
# [12] = biological target: GlcNAc(b1-2)Man(a1-3)[GlcNAc(b1-4)][GlcNAc(b1-2)Man(a1-6)]Man(b1-4)GlcNAc(b1-4)[Fuc(a1-6)]GlcNAc
# Summary of the method: as §1
# [13] = biological target: GlcNAc(b1-3)Gal(b1-4)GlcNAc(b1-3)Gal(b1-4)GlcNAc
# Summary of the method: as §1
# [14] = biological target: GlcNAc(b1-3)Gal(b1-4)GlcNAc(b1-3)Gal(b1-4)GlcNAc(b1-2)Man(a1-3)[GlcNAc(b1-3)Gal(b1-4)GlcNAc(b1-3)Gal(b1-4)GlcNAc(b1-2)Man(a1-6)]Man(b1-4)GlcNAc(b1-4)GlcNAc
# Summary of the method: as §1
# [15] = biological target: GlcNAc(b1-3)Gal(b1-4)GlcNAc(b1-3)Gal(b1-4)GlcNAc(b1-2)[GlcNAc(b1-3)Gal(b1-4)GlcNAc(b1-3)Gal(b1-4)GlcNAc(b1-6)]Man(a1-6)[GlcNAc(b1-3)Gal(b1-4)GlcNAc(b1-3)Gal(b1-4)GlcNAc(b1-2)Man(a1-3)]Man(b1-4)GlcNAc(b1-4)[Fuc(a1-6)]GlcNAc
# Summary of the method: as §1
# [16] = biological target: GlcNAc(b1-3)Gal(b1-4)GlcNAc(b1-3)Gal(b1-4)GlcNAc(b1-3)Gal(b1-4)GlcNAc(b1-2)[GlcNAc(b1-3)Gal(b1-4)GlcNAc(b1-3)Gal(b1-4)GlcNAc(b1-3)Gal(b1-4)GlcNAc(b1-6)]Man(a1-6)[GlcNAc(b1-3)Gal(b1-4)GlcNAc(b1-3)Gal(b1-4)GlcNAc(b1-3)Gal(b1-4)GlcNAc(b1-2)Man(a1-3)]Man(b1-4)GlcNAc(b1-4)[Fuc(a1-6)]GlcNAc
# Summary of the method: as §1
# [17] = biological target: Neu5Ac(a2-3)Gal(b1-3)GalNAc(b1-3)Gal(a1-4)Gal(b1-4)Glc
# Summary of the method: as §1
# [18] = biological target: Neu5Ac(a2-3)Gal(b1-4)GlcNAc(b1-2)[Neu5Ac(a2-3)Gal(b1-4)GlcNAc(b1-6)]Man(a1-6)[Neu5Ac(a2-3)Gal(b1-4)GlcNAc(b1-2)Man(a1-3)][GlcNAc(b1-4)]Man(b1-4)GlcNAc(b1-4)GlcNAc
# Summary of the method: as §1
# [19] = biological target: Neu5Ac(a2-3)Gal(b1-4)GlcNAc(b1-3)Gal(b1-3)GlcNAc
# Summary of the method: as §1
# [20] = biological target: Neu5Ac(a2-3)Gal(b1-4)[Fuc(a1-3)]GlcNAc
# Summary of the method: as §1
# [21] = biological target: Neu5Ac(a2-3)Gal(b1-4)[Fuc(a1-3)]GlcNAc(b1-3)GalNAc
# Summary of the method: as §1
# [22] = biological target: Neu5Ac(a2-6)Gal(b1-4)GlcNAc(b1-2)Man(a1-3)Man(b1-4)GlcNAc(b1-4)GlcNAc
# Summary of the method: as §1
# [23] = biological target: Neu5Ac(a2-6)Gal(b1-4)GlcNAc(b1-2)Man(a1-3)[GlcNAc(b1-4)][Neu5Ac(a2-6)Gal(b1-4)GlcNAc(b1-2)Man(a1-6)]Man(b1-4)GlcNAc(b1-4)GlcNAc
# Summary of the method: as §1
# [24] = biological target: Neu5Ac(a2-6)Gal(b1-4)GlcNAc(b1-2)Man(a1-3)[Neu5Ac(a2-6)Gal(b1-4)GlcNAc(b1-2)Man(a1-6)]Man(b1-4)GlcNAc(b1-4)GlcNAc
# Summary of the method: as §1
# [25] = biological target: Neu5Ac(a2-6)Gal(b1-4)GlcNAc(b1-2)Man(a1-3)[Neu5Ac(a2-6)Gal(b1-4)GlcNAc(b1-2)Man(a1-6)]Man(b1-4)GlcNAc(b1-4)[Fuc(a1-6)]GlcNAc
# Summary of the method: as §1
# [26] = biological target: Neu5Ac(b2-6)Gal(b1-4)GlcNAc
# Summary of the method: as §1
# [27] = biological target: Neu5Gc(a2-6)Gal(b1-4)GlcNAc
# Summary of the method: as §1
# [28] = biological target: Neu5Gc(a2-8)Neu5Gc(a2-3)Gal(b1-4)GlcNAc
# Summary of the method: as §1
binder,measurement,setting,value
B1,glycan array binding signal (z-score),[1],2.9
same,glycan array binding signal (z-score),[2],-1.28
same,glycan array binding signal (z-score),[3],2.2
same,glycan array binding signal (z-score),[4],-0.199
same,glycan array binding signal (z-score),[5],4.51
same,glycan array binding signal (z-score),[6],-0.309
same,glycan array binding signal (z-score),[7],0.149
same,glycan array binding signal (z-score),[8],1.87
same,glycan array binding signal (z-score),[9],-0.127
same,glycan array binding signal (z-score),[10],0.414
same,glycan array binding signal (z-score),[11],0.963
same,glycan array binding signal (z-score),[12],-0.555
same,glycan array binding signal (z-score),[13],0.244
same,glycan array binding signal (z-score),[14],0.121
same,glycan array binding signal (z-score),[15],1.97
same,glycan array binding signal (z-score),[16],1.86
same,glycan array binding signal (z-score),[17],0.263
same,glycan array binding signal (z-score),[18],-0.391
same,glycan array binding signal (z-score),[19],-0.71
same,glycan array binding signal (z-score),[20],-0.661
same,glycan array binding signal (z-score),[21],1.91
same,glycan array binding signal (z-score),[22],-0.036
same,glycan array binding signal (z-score),[23],0.646
same,glycan array binding signal (z-score),[24],0.023
same,glycan array binding signal (z-score),[25],0.827
same,glycan array binding signal (z-score),[26],-0.182
same,glycan array binding signal (z-score),[27],-0.424
same,glycan array binding signal (z-score),[28],-0.415
